Hits are enriched below; roughly 12% of the tested compounds scored in any of these assays.
Cl transport mod – modulates chloride dependent transport by human KCC2. Q9H2X9. KCC2 cells, thallium flux FluoZin-2 fluorescence. B-score of Tl+ flux slope (higher = more flux/activation; lower = inhibition) at 10 µM. 190,000 tested, 2.2% active. AID 1456;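 active means thallium flux slope and its plate-corrected score both differing from the plate sample mean at a set confidence after two filtering rounds, in either direction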;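 further: slope of fluorescence scaled to starting intensity during 10 to 20 s after thallium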
WT yeast gro inh – growth inhibition of WT yeast, mitochondrial fusion screen; mitochondrial fusion phenotypic screen, WT strain; inhibition, % at 10 µM; 190,000 tested, 2.1% active; AID 1362; in the data active means inhibition above about 58%; tested in S. cerevisiae
ROMK mod – human ROMK K+ channel modulation, primary screen. P48048. Tet-inducible ROMK, thallium flux fluorescence; actives lie on both sides. B-score at 10 µM. 130,000 tested, 2% active. AID 1918;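 active means signal ratio slope over the read window, or its plate-corrected B-score, at least 3 SD from the plate mean, either direction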;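 further: B-score of the F/F0 ratio slope over 7 to 12 s after thallium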
Target sequence (P48048 whole entry, looked up): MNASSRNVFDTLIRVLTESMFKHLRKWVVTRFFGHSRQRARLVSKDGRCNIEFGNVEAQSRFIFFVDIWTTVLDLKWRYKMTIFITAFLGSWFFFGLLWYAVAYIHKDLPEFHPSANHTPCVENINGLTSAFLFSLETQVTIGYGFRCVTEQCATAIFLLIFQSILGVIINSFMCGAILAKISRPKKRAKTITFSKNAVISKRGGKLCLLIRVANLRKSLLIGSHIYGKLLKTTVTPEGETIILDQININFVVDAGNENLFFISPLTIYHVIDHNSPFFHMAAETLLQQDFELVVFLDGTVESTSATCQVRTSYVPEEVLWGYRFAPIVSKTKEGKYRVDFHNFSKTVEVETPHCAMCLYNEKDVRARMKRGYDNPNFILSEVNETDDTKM
Calpain2 inh – calpain II (pig) inhibition | AID 1236 | purified calpain II, fluorogenic peptide substrate, 30 min | 220,000 tested, 0.37% active | inhibition, % at 16 µM;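 active means inhibition above about 50%, limit read from the data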
L major viab – Leishmania major promastigote growth inhibition; Leishmania major promastigotes, resazurin fluorescence viability; inhibition, % at 10 µM; 200,000 tested, 9% active; AID 1063; in the data active means inhibition above about 50%;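 further: promastigotes grown with compound for 44 hours at 28 °C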
* hit, by the source's call; . = not tested or not shown.

SMILES	Cl transport mod	WT yeast gro inh	ROMK mod	Calpain2 inh	L major viab
Cc1cccc2c(SCC(=O)NCC3CCCO3)nc(-c3ccc(F)cc3)nc12 (stereo not given)	0.55	15	.	-2	2
CCN1C(=O)/C(=C\c2nc3ccccc3c(=O)n2-c2ccccc2)c2ccccc21	-0.69	5	-0.43	-14	77*
Cc1nn(CC(O)c2ccccc2)c(C)c1Br (stereo not given)	1.5	7	.	-12	-1
CCN1CCN(CC(O)COCc2ccccc2)CC1 (stereo not given)	-0.035	21	.	-7	-3
CCCN(CCO)Cc1ccc2ccccc2c1	0.67	-2	0.73	2	3
NNc1nc(-c2ccccc2)cc(-c2ccccc2O)n1	0.5	10	.	-19	89*
Cc1cccc(N=Nc2c(C)nn(-c3ccccc3)c2N)c1C	0.6	83*	-0.018	14	13
COc1ccc(NS(=O)(=O)c2cc(NC(=O)c3cnc(C)cn3)ccc2N2CCCC2)cc1	-1.8	16	.	18	95*
Fc1ccc(NC(=S)N2CCSC2c2cccs2)cc1 (stereo not given)	0.24	24	-0.53	7	36
CCOC(=O)Cc1csc(NC(=S)NC(=O)c2ccc(C)cc2)n1	55*	0	.	16	6
Cc1sc(NC(=O)CN(Cc2ccc(F)cc2)C(=O)C(C)C)c(C(N)=O)c1C	-2	23	.	-5	-7
O=S(=O)(/N=C(\Nc1ccc(F)cc1)C(F)(F)F)c1ccccc1	.	0	-0.8	5	-5
CCOC(=O)Nc1ccc2c(CN3C(=O)NC4(CCCC4)C3=O)cc(=O)oc2c1	0.56	-3	.	-415	7
Cc1cc(Nc2ccccc2)nc2cc(O)ccc12	-1.6	62*	0.14	-14	83*
FC(F)(F)c1cccc(NC(=S)NCCN2CCOCC2)c1	0.79	5	.	9	40
CCCOc1cc(CN2CCCCC2)cc(C(C)=O)c1	1.1	9	-0.14	16	52*
O=C(Cn1c2[n+](c3ccccc31)CC(O)CS2)c1ccccc1 (stereo not given)	.	-17	.	2	-10
C=CCc1c(C)nn(CC(=O)O)c1-c1ccccc1	-0.16	-16	1.4	-8	-4
COc1ccc(C)cc1NC(=S)NC(C)c1ccc(OC)c(OC)c1 (stereo not given)	-2.4	64*	0.4	-6	54*
CC(C)c1ccc(NC(=S)NCc2cccs2)cc1	-1	67*	-1.5	13	5
Cc1cccc(C)c1NC(=O)COc1ccccc1C(=O)Nc1ccc(Br)cn1	-1.7	-5	0.47	0	47
CCn1nc(C(=O)Nc2ccc3nc(C)sc3c2)c2ccccc2c1=O	-0.099	21	.	-52	63*
C=CCOc1ccc(CN(C)CC(=O)Nc2ccccc2[N+](=O)[O-])cc1	-0.029	27	-0.29	28	-4
COc1ccc(N(CC(=O)Nc2cccc(N(C)S(C)(=O)=O)c2)S(=O)(=O)c2ccc(C)cc2)cc1	-1.4	5	-1	-2	67*
COc1ccc(C)cc1NC(=O)CCC(=O)Nc1ccc2nc(N3CCN(C)CC3)cc(C)c2c1	0.033	0	0.69	-98	91*
SMILES	Cl transport mod	WT yeast gro inh	ROMK mod	Calpain2 inh	L major viab
C=CCN1C(=O)NC2(O)C(=O)c3ccccc3C12O (stereo not given)	0.051	8	.	-55	-8
O=C(Cn1c(=O)[nH]c2ccsc2c1=O)NC1CCCCCC1	-4.7*	3	-0.58	4	-4
COc1ccc(NC(=O)CSc2nc3ccccc3c(=O)n2Cc2cccs2)c(OC)c1	-0.12	-18	0.37	23	-5
O=C(c1cnn2c(C(F)(F)F)cc(-c3ccc4c(c3)OCO4)nc12)N1CCCCC1	-0.084	0	.	6	99*
CN(C)CCCN(Cc1ccccc1)C(=S)Nc1ccc(OC(F)F)cc1	0.098	1	.	0	99*
O=C(Nc1ccc(NC(=O)c2cccs2)c(Cl)c1)c1ccco1	-0.15	-4	-1.3	-16	59*
Fc1ccc(CNC(=S)Nc2cccc(Cl)c2)cc1	-0.8	60*	0.44	4	8
CCCc1nnc(NC(=O)CCCN2C(=O)c3ccccc3C2=O)s1	-0.95	-5	.	-9	-2
NC(=O)Nc1ccc(Oc2c(F)c(F)c(F)c(F)c2F)cc1	-0.9	-1	.	10	-4
Cc1cc(C)c(NC(=O)COc2nc3ccccc3nc2C)c(C)c1	-1.2	-4	.	4	3
Cn1c(/C=C/N2CCOCC2)c(C(=O)c2ccc(Br)cc2)c(=O)n(C)c1=O	-0.72	77*	.	2	0
CCOc1ccc2ncc(S(=O)(=O)c3ccccc3)c(N3CCN(c4ccc(OC)cc4)CC3)c2c1	-0.061	52	.	22	100*
OCC1(CCOc2ccccc2)CCN(CCCn2cccn2)CC1	0.088	-1	-0.86	22	81*
COc1ccc(S(=O)(=O)N2CCCCC2)cc1NC(=O)CN(C)C1CCCCC1	-1	3	-2.6	53*	4
COc1ccc(/C=N/Nc2nc(N3CCCCC3)nc(N3CCCCC3)n2)cc1[N+](=O)[O-]	-0.76	37	-0.14	-31	96*
CN1CCC(=NNC(=O)c2cn(-c3ccccc3)nc2-c2ccccc2)CC1	-0.068	-11	-1.2	25	8
O=C(NCC1CCCN(Cc2ccccc2F)C1)c1cccc(C(F)(F)F)c1 (stereo not given)	-0.14	7	0.033	14	61*
O=C(c1cc2cc([N+](=O)[O-])ccc2s1)N1CCCCC1	-0.7	-27	-0.2	55*	6
Cc1cc(C(=O)c2ccccc2)c(NC(=O)CN2CCOCC2)s1	0.85	-14	.	-14	32
CN(CC(=O)N1CCN(c2cccc(Cl)c2)CC1)S(=O)(=O)c1cnc[nH]1	0.33	1	0.71	-8	-2
Cc1ccc(-n2nnnc2SCC(=O)N2CCCCC2)cc1	0.64	11	-0.96	-2	-4
Cc1cccc(-n2c(=S)[nH]c3c(oc4ccccc43)c2=O)c1	0.19	20	2.4	25	58*
CC(C)=CCN1CCN(Cc2cn[nH]c2C2CCCCC2)CC1CCO (stereo not given)	.	-3	.	3	-3
CCOC(=O)c1c(N2C(=O)Nc3ccccc3N2O)n[nH]c1-c1cccc(OC)c1	0.75	-6	.	-12	-4
COc1ccc(/C(C)=N/NC(=O)OC(C)(C)C)cc1[N+](=O)[O-]	-0.22	.	.	-9	.
SMILES	Cl transport mod	WT yeast gro inh	ROMK mod	Calpain2 inh	L major viab
O=C(Nc1ccc(Br)c(C(F)(F)F)c1)c1ccccc1	-2.2	66*	-1.4	22	61*
COc1ccc2c(c1)CCc1c(C(=O)N3CCCCCC3)noc1-2	.	-3	-0.57	14	3
S=C(c1ccc(N2CCCC2)cc1)N1CCCCC1	-0.45	5	.	64*	88*
O=C(/C=C/c1ccccc1)c1cc(Br)ccc(=O)c1O	16*	4	-1	-16	77*
S=C(NCC1CCCO1)N1CCN(c2nc(-c3ccc(Cl)cc3)cs2)CC1 (stereo not given)	-0.28	67*	-0.15	29	16
COCCn1nnnc1C(c1ccc(OC)c(OC)c1)N1CCc2ccccc21 (stereo not given)	-0.068	6	.	-47	-6
